Source: PubChem BioAssay
Sampled rows, rich in hits. Any-hit rate of the full collection: about 18%.
HepG2 tox: counter-screen for TGF-b inhibitors: cytotoxicity in HepG2 cells | HepG2 CAGA-GFP viability, ATP luminescence, 18 h | Potency, µM (highest dose often 46.1 µM), for the others: at the top dose activity change, negative = cytotoxicity, most hits filed as cytotoxic | 410,000 compounds, 0.76% hits; also: potency is read from the fitted curve at half-maximal effect
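HepG2 CAGA-GFP cells (1000/well, DMEM with 1% FBS) received compound, then TGF-beta at 500 pg/mL final, and were incubated 18 hours at 37 degrees C. Viability was read by CellTiter-Glo luminescence. Media-only wells were set as complete cell-killing and DMSO as no toxicity.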
TDP1 inh: inhibitors of human tyrosyl-DNA phosphodiesterase TDP1 | recombinant TDP1, AlphaScreen DNA substrate cleavage | 350,000 compounds, 0.28% hits | Q9NUW8 | Potency, µM (doses to about 130 µM), for the others: at the top dose activity change, negative = inhibition, usual class: inhibitors; also: potency is read from the fitted curve at half-maximal effect; % is scaled to controls: 0 for no effect and ±100 for the full control effect; nearly all actives have a fitted effect of over 40% in size
Target sequence (Q9NUW8 whole entry, looked up): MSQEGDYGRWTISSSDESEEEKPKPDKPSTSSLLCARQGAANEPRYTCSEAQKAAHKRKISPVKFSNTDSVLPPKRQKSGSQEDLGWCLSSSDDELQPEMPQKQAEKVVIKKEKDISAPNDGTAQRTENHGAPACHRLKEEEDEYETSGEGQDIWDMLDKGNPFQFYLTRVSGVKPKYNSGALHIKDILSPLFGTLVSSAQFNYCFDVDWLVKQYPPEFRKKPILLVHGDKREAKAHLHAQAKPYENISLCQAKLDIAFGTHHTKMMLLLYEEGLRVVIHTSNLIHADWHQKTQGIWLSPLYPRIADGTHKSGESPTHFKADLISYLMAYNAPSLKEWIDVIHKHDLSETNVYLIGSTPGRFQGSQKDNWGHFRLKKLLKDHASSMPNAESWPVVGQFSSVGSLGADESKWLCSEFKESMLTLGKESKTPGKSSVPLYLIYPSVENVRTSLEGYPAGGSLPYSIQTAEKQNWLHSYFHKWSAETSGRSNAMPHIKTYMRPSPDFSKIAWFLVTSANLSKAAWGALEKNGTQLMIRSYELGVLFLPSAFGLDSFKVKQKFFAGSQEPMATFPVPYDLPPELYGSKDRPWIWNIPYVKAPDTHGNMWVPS
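Recombinant human Tdp1 (E. coli-expressed, 1 nM final) preincubated with compounds 15 min at room temperature, then 5'-biotin/3'-phosphotyrosine-FITC DNA substrate (15 nM final) added for 5 min. AlphaScreen beads (10 ug/ml final) added 10 min; cleavage lowers signal.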
DT40 TDP1 no CPT: qHTS for Inhibitors of human tyrosyl-DNA phosphodiesterase 1 (TDP1): qHTS in cells in absence of CPT; DT40 Tdp1-/- hTDP1 cells, no CPT, ATP luminescence, 48 h; Potency, µM (titrated, usually from 46.2 µM), without a hit: at the highest dose activity change, negative = growth inhibition, most hits filed as inhibitors; 420,000 compounds, 15% hits; AID 686978, 2013; also: potency is read from the fitted curve at half-maximal effect; % is scaled to controls: 0 for no effect and ±100 for the full control effect; nearly all actives have a fitted effect of over 55% in size
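Camptothecin absent (DMSO only). Human TDP1-complemented DT40 knockout cells, 400 cells/well, 37 °C for minimum 48 hr; ATP measured via CellTiter-Glo, 30 min dark incubation, luminescence.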
IL-1B inflam inh: inflammasome signaling inhibition, IL-1 beta readout; THP-1 LPS/ATP IL-1B secretion, AlphaLISA, 16 h; stronger effect = lower value; AID 743279; 360,000 compounds, 4.7% hits; activity change, % at 57.5 µM; in the data active = activity change below about -50%; inconclusive = mostly about -30% to -49%; also: % is scaled to controls: 0 for no effect and ±100 for the full control effect
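THP-1 cells pretreated 1 hr with compounds (up to 57.5 uM final), then stimulated with LPS (250 ng/mL final) plus ATP (1.25 mM final); secreted IL-1B measured by AlphaLISA after 16 hr, decreased signal indicating inhibition.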
TDP1 cell CPT: growth inhibition of DT40 Tdp1-/-;hTDP1 cells with camptothecin (screen for TDP1 inhibitors); chicken DT40 Tdp1-/-;hTDP1 cells + 20 nM CPT, ATP luminescence, 48 h; Potency, µM (series often up to 46.2 µM), for the others: at the top dose activity change, negative = growth inhibition, hits mostly inhibitors; 420,000 compounds, 12% hits; AID 686979; also: potency is read from the fitted curve at half-maximal effect; % is scaled to controls: 0 for no effect and ±100 for the full control effect; nearly all actives have a fitted effect of over 55% in size
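Cell growth measured by CellTiter-Glo luminescence after a minimum 48 h, 37 C compound exposure with 20 nM CPT in Tdp1-knockout DT40 cells stably expressing hTDP1, seeded 400/well; qHTS titration format.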
TGFb SMAD3 inh: TGF-b pathway inhibition | HepG2 CAGA-GFP TGF-b/SMAD3 reporter, GFP fluorescence, 18 h; TGF-beta stimulated, 500 pg/mL final | Potency, µM (titrated, usually from 46.1 µM), inactives show at the top dose activity, negative = inhibition, hits mostly inhibitors | 410,000 compounds, 1.2% hits; also: potency is read from the fitted curve at half-maximal effect; % is scaled to controls: 0 for no effect and ±100 for the full control effect; nearly all actives have a fitted effect of over 65% in size
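Read-out: total well GFP (ex488/em500-530) summed from mean per-cell fluorescence. Cells: HEPG2 CAGA-GFP, 1% FBS DMEM, 18 h at 37 degrees C with 500 pg/mL final TGF-beta. Unstimulated wells served as the full-inhibition control; stimulated DMSO wells = 0%.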
An asterisk follows results filed as active; u = inconclusive; x = no result shown; ! = not confirmed by another sample; [ ] = another dose, or the depositor's remark. Unless noted, calls follow the shape of the dose curve; as a rule, active = well fitted curve in the direction sought with a large enough effect; inconclusive = small, poorly fitted or top-dose-only effect, or another doubt; inactive = no such curve, though single readings can be large; an effect the other way counts as inactive or inconclusive.

SMILES	HepG2 tox	TDP1 inh	DT40 TDP1 no CPT	IL-1B inflam inh	TDP1 cell CPT	TGFb SMAD3 inh
CCc1ccc2oc(-c3ccc(C)c(NC(=O)COc4ccc(Cl)cc4)c3)nc2c1	-0.5%	x	3.3%	x	6.4%	-1.0%
CCc1nc2c(OCC=C(C)C)cccn2c1N(C)C(=O)c1ccccc1F	5.4%	x	0.82µM*	-69.4*	0.731µM*	1.3%
CCOC(=O)c1sc2nc(CC(=O)OC)nc(NCc3ccco3)c2c1C	7.4%	6.9%	u	-2.3	u	-21.7%
O=C1NC(=O)C(c2ccccc2[N+](=O)[O-])=C1Nc1ccc(O)c(Cl)c1	-43.3%	5.2%[56.1 µM]	26.6µM*!	48.0	7.31µM*!	u
O=C(NCC(c1ccc(F)cc1)N1CCOCC1)c1cccnc1Sc1ccccc1 (centres undefined)	0.0%	-13.1%	u	10.4	-20.2%	1.9%
O=C(Nc1ccc(Cl)c(-c2nc3ccccc3o2)c1)c1cccc2c(Cl)cccc12	-2.4%	-1.9%	-4.9%	x	3.6%	-19.5%
COc1cc2nc(-c3ccccc3)nc(N3CCCC3)c2cc1OC	x	-8.4%	x	x	x	x
CCOC(=O)C1(CCc2ccccc2)CCN(Cc2cc(OC)c(OC)cc2OC)CC1	-41.7%	x	20.6µM*	-53.8*	20.6µM*	u
COc1ccc(C)cc1N(C(=O)c1ccco1)C(C(=O)NC1CCCC1)c1ccc(N2CCOCC2)cc1 (centres undefined)	1.3%	x	9.2µM*	-58.5*	-12.9%	0.0%
Cc1ccc(-c2noc(CSc3nnnn3C3CCCCC3)n2)cc1	-23.6%	-2.9%	u	9.4	20.6µM*	-37.4%
C=CCOC(=O)C(C(C)=O)C(NC(=O)OC)c1ccc2ccccc2c1 (centres undefined)	x	10.1%[21 µM]	x	x	x	x
N#Cc1c(Nc2ccccc2)sc(C(=O)c2ccccc2)c1N	-27.0%	5.3%	u	-13.7	-1.7%	12.8%
Cc1cccnc1C1=NOC(Cc2ccccc2)C(=O)N1CCOc1ccc(F)cc1 (centres undefined)	2.1%	x	23.1µM*	35.6	16.4µM*	-29.3%
CCNC(=S)N(CCc1ccccc1C)Cc1cc2cc(OC)c(OC)cc2[nH]c1=O	-10.4%	5.6%	3.0%	-2.1	-17.6%	-14.2%
C(=Nc1cnc2ccccc2c1)c1ccnc2ccccc12	4.5%	x	2.82µM*	x	2.82µM*	-1.7%
COC(=O)c1ccccc1NC(=O)CSc1nc(N)cc(=O)[nH]1	-18.8%	x	-5.3%	8.2	-4.4%	-20.1%
COc1ccc(CCNc2c(N)n(Cc3ccccc3)c(=O)[nH]c2=O)cc1OC	-31.2%	4.8%	u	-55.4*	-95.8%	u
CCOC(=O)c1cnc(-n2nc(C)cc2C)nc1Nc1cccc(C(=O)O)c1	6.8%	6.0%	-22.0%	15.0	-9.7%	7.6%
O=C(NCc1ccccc1)C(=O)NCC(c1ccco1)N1CCN(c2ccccc2F)CC1 (centres undefined)	9.4%	6.0%	10.5%	5.6	-2.3%	1.4%
CCOC(=O)c1sc2ncnc(NCc3ccco3)c2c1C	-16.8%	x	u	10.2	18.4µM*	17.8%
